Source: PubChem BioAssay AID1159580 (chemical genetic matrix, 2015)
Screen size: about 5,500 compounds; about 2,000 (36%) were called active. About 18% were inconclusive and are not listed. Cut-off read from the data, not from the text of the source: active = normalized growth mostly below about 0.91 (no sharp cut-off); inconclusive = no clear call, values can overlap the other calls; inactive = mostly above about 0.92. This is one part of the list.

Assay: chemical genetic growth profiling, strain panel (AID 1159580);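 note: tested at 20 µM; growth read once vehicle control cultures reached saturation at 30 °C; 1 = growth at the plate median or of vehicle wells; lower values mean less growth of the strain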
Conditions: growth OD

Measured: normalized growth

C=CCSCC1Nc2cc(Cl)c(S(N)(=O)=O)cc2S(=O)(=O)N1 (configuration not stated)
inactive: S. cerevisiae deletion strains, locus YJR075W, strain HOC1, hits give low values 1.01 | S. cerevisiae deletion strains, locus YKL009W, strain mrt4, hits give low values 1.02 | S. cerevisiae deletion strains, locus YKL068W, hits give low values 1.02 | S. cerevisiae deletion strains, locus YKL085W, strain MDH1 (second series), hits give low values 1 | S. cerevisiae deletion strains, locus YKL085W, strain MDH1, hits give low values 1 | S. cerevisiae deletion strains, locus YKL160W, strain elf1, hits give low values 0.994 | S. cerevisiae deletion strains, locus YKL190W, strain CNB1, hits give low values 1.01 | S. cerevisiae deletion strains, locus YKR001C, strain vps1, hits give low values 1.02 | S. cerevisiae deletion strains, locus YKR026C, strain gcn3, hits give low values 1 | S. cerevisiae deletion strains, locus YKR091W, strain srl3, hits give low values 1 | S. cerevisiae deletion strains, locus YLL001W, strain dnm1, hits give low values 0.997 | S. cerevisiae deletion strains, locus YLL026W, hits give low values 0.998 | S. cerevisiae deletion strains, locus YLL041C, strain sdh2, hits give low values 1 | S. cerevisiae deletion strains, locus YLR027C, strain aat2, hits give low values 0.996 | S. cerevisiae deletion strains, locus YLR039C, strain RIC1, hits give low values 1.02 | S. cerevisiae deletion strains, locus YLR058C, strain SHM2, hits give low values 1.01 | S. cerevisiae deletion strains, locus YLR102C, strain apc9, hits give low values 1.04 | S. cerevisiae deletion strains, locus YLR113W, strain HOG1, hits give low values 1.06 | S. cerevisiae deletion strains, locus YLR221C, strain rsa3, hits give low values 0.988 | S. cerevisiae deletion strains, locus YLR258W, strain gsy2, hits give low values 0.998 | S. cerevisiae deletion strains, locus YLR262C, strain YPT6 (second series), hits give low values 0.989 | S. cerevisiae deletion strains, locus YLR262C, strain YPT6, hits give low values 1.04 | S. cerevisiae deletion strains, locus YLR268W, strain sec22, hits give low values 1.02 | S. cerevisiae deletion strains, locus YLR320W, strain mms22, hits give low values 0.985 | S. cerevisiae deletion strains, locus YLR330W, strain CHS5, hits give low values 1.01 | S. cerevisiae deletion strains, locus YLR342W, strain FKS1 (second series), hits give low values 0.996 | S. cerevisiae deletion strains, locus YLR342W, strain FKS1, hits give low values 1.01 | S. cerevisiae deletion strains, locus YLR357W, strain rsc2, hits give low values 0.991 | S. cerevisiae deletion strains, locus YLR370C, strain arc18, hits give low values 1 | S. cerevisiae deletion strains, locus YLR371W, strain rom2, hits give low values 1.02 | S. cerevisiae deletion strains, locus YLR384C, strain iki3, hits give low values 1 | S. cerevisiae deletion strains, locus YLR418C, strain cdc73, hits give low values 1.04 | S. cerevisiae deletion strains, locus YML016C, strain PPZ1, hits give low values 1.01 | S. cerevisiae deletion strains, locus YML032C, strain rad52, hits give low values 1.03 | S. cerevisiae deletion strains, locus YML120C, strain ndi1, hits give low values 1 | S. cerevisiae deletion strains, locus YML124C, strain tub3, hits give low values 1.02 | S. cerevisiae deletion strains, locus YMR058W, strain fet3, hits give low values 0.998 | S. cerevisiae deletion strains, locus YMR078C, strain ctf18, hits give low values 1.03 | S. cerevisiae deletion strains, locus YMR125W, strain sto1, hits give low values 0.998 | S. cerevisiae deletion strains, locus YMR129W, hits give low values 1 | S. cerevisiae deletion strains, locus YMR205C, strain PFK2, hits give low values 0.995 | S. cerevisiae deletion strains, locus YMR223W, strain ubp8, hits give low values 1.02 | S. cerevisiae deletion strains, locus YMR231W, strain pep5, hits give low values 1 | S. cerevisiae deletion strains, locus YMR263W, strain SAP30, hits give low values 1.02 | S. cerevisiae deletion strains, locus YMR307W, strain GAS1, hits give low values 1.1 | S. cerevisiae deletion strains, locus YNL067W, strain RPL9B, hits give low values 1.01 | S. cerevisiae deletion strains, locus YNL071W, strain lat1, hits give low values 0.999 | S. cerevisiae deletion strains, locus YNL128W, strain TEP1, hits give low values 1.01 | S. cerevisiae deletion strains, locus YNL153C, strain GIM3, hits give low values 1.01 | S. cerevisiae deletion strains, locus YNL183C, strain NPR1, hits give low values 0.977 | S. cerevisiae deletion strains, locus YNL209W, strain ssb2, hits give low values 0.999 | S. cerevisiae deletion strains, locus YNL233W, strain BNI4, hits give low values 0.998 | S. cerevisiae deletion strains, locus YNL248C, strain rpa49, hits give low values 0.989 | S. cerevisiae deletion strains, locus YNL250W, strain rad50, hits give low values 1.03 | S. cerevisiae deletion strains, locus YNL271C, strain bni1, hits give low values 1.03 | S. cerevisiae deletion strains, locus YNL298W, strain CLA4, hits give low values 1.04 | S. cerevisiae deletion strains, locus YNL307C, strain MCK1, hits give low values 1.01 | S. cerevisiae deletion strains, locus YNL322C, strain KRE1 (second series), hits give low values 0.995 | S. cerevisiae deletion strains, locus YNL322C, strain KRE1, hits give low values 1.01 | S. cerevisiae deletion strains, locus YNR049C, strain mso1, hits give low values 0.998 | S. cerevisiae deletion strains, locus YNR052C, strain pop2, hits give low values 1.03 | S. cerevisiae deletion strains, locus YOL006C, strain TOP1, hits give low values 1.03 | S. cerevisiae deletion strains, locus YOL012C, strain htz1 1.06 | S. cerevisiae deletion strains, locus YOL147C, strain pex11, hits give low values 1.02 | S. cerevisiae deletion strains, locus YOR001W, strain rrp6, hits give low values 0.977 | S. cerevisiae deletion strains, locus YOR061W, strain CKA2, hits give low values 1.01 | S. cerevisiae deletion strains, locus YOR069W, strain VPS5, hits give low values 1.01 | S. cerevisiae deletion strains, locus YOR070C, strain gyp1, hits give low values 1 | S. cerevisiae deletion strains, locus YOR080W, strain dia2, hits give low values 1 | S. cerevisiae deletion strains, locus YOR083W, strain WHI5, hits give low values 0.999 | S. cerevisiae deletion strains, locus YOR106W, strain vam3, hits give low values 0.985 | S. cerevisiae deletion strains, locus YOR136W, strain idh2, hits give low values 1.03 | S. cerevisiae deletion strains, locus YOR144C, strain elg1, hits give low values 1.02 | S. cerevisiae deletion strains, locus YOR184W, strain ser1, hits give low values 1.03 | S. cerevisiae deletion strains, locus YOR231W, strain MKK1, hits give low values 1.03 | S. cerevisiae deletion strains, locus YOR265W, strain rbl2, hits give low values 1.03 | S. cerevisiae deletion strains, locus YOR270C, strain vph1, hits give low values 0.974 | S. cerevisiae deletion strains, locus YOR290C, strain snf2, hits give low values 0.987 | S. cerevisiae deletion strains, locus YOR316C, strain cot1, hits give low values 1.03 | S. cerevisiae deletion strains, locus YPL051W, strain arl3, hits give low values 1 | S. cerevisiae deletion strains, locus YPL055C, strain LGE1, hits give low values 1.02 | S. cerevisiae deletion strains, locus YPL078C, strain atp4, hits give low values 0.989 | S. cerevisiae deletion strains, locus YPL106C, strain sse1, hits give low values 1.04 | S. cerevisiae deletion strains, locus YPL240C, strain hsp82, hits give low values 1.01 | S. cerevisiae deletion strains, locus YPL241C, strain CIN2, hits give low values 1.01 | S. cerevisiae deletion strains, locus YPL256C, strain CLN2, hits give low values 1.07 | S. cerevisiae deletion strains, locus YPR119W, strain clb2, hits give low values 1.02 | S. cerevisiae deletion strains, locus YPR141C, strain kar3, hits give low values 1.03 | S. cerevisiae deletion strains, locus YPR163C, strain tif3, hits give low values 1.02 | S. cerevisiae deletion strains, locus YPR167C, strain met16, hits give low values 1.03 | S. cerevisiae deletion strains, strain wtn01, hits give low values 1.02 | S. cerevisiae strains, strain wild type, hits give low values 1.01
